Compound activity: PubChem, Johns Hopkins Ion Channel Center
KCNQ2 block: rat KCNQ2 potassium channel inhibitors, primary screen, cell-based, CHO-K1, FluxOR thallium flux, B-score; Potassium voltage-gated channel subfamily KQT member 2 (Rattus norvegicus), O88943; 20 min; hits give low values; B-score at 10 µM; hit rate 1.1% among 310,000; AID 2156, 2009;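 active = fluorescence ratio B-score at most minus 3 library SDs, with starting brightness B-score within 2 library SDs, cut at about -5.5 in these data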
KCNQ2 pot: potentiators of rat KCNQ2 potassium channel; Potassium voltage-gated channel subfamily KQT member 2 (Rattus norvegicus), O88943; CHO-K1 KCNQ2, FluxOR thallium flux fluorescence; hits give high values; B-score at 10 µM; hit rate 0.54% among 310,000;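 active = fluorescence ratio B-score at least 3 SD of library B-scores, with initial fluorescence B-score within 3 of them, cut at about 5.3 in these data; same plate scores as AID 2156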;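 note: B-score of peak minus minimum over baseline fluorescence ratio after K+ and Tl+ stimulus; positive B-score means potentiation of KCNQ2 with more thallium influx and brighter signal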
Kir21 conf inh: mouse Kir2.1 channel blockers, retest, confirmation, cell-based, FluxOR thallium flux, duplicate; shares compounds with KCNQ2 pot; Kir2.1-expressing cells, FluxOR thallium flux fluorescence; hits give low values; Tl flux remaining, % of negative control (hits give low values), % at 10 µM; hit rate 41% among 2,300;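 active = Primary-screen hit whose thallium flux fell at least 3 control SD below untreated wells in both duplicates, with normal baseline fluorescence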
HEK293 ctr: counter-screen for Kir2.1 inhibitors: effect in parental HEK293 cells. shares compounds with KCNQ2 pot. FluxOR thallium flux fluorescence; 0% = unstimulated blank wells. FluxOR signal as % of negative control (100 = no effect), % at 10 µM. hit rate 19% among 2,300. AID 2105;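 active = dye signal at least 3 control SD above or below untreated wells in both duplicates, raw fluorescence within 3, either direction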;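 note: percent is based on the flux ratio of peak minus minimum fluorescence over baseline F0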
CHO-K1 ctr: nonspecific thallium flux increase in parental CHO-K1, confirmation, counter-screen for KCNQ2 potentiator project, cell-based, FluxOR thallium flux, duplicate. shares compounds with KCNQ2 pot. parental CHO-K1 cells, FluxOR thallium flux fluorescence; zero = vehicle mean+3SD, 100% = vehicle-minus-blank window. activity increase over 3SD of controls, % at 10 µM. hit rate 43% among 1,200;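 active = signal rise of at least 3 SD above the untreated control mean, in both duplicate wells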;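 note: counter screen of KCNQ2 potentiator hits so any rise reflects channel-independent effects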
KCNQ1 sel pot: human KCNQ1 channel potentiation off-target, confirmation, selectivity assay for KCNQ2 potentiator project, cell-based, CHO, FluxOR thallium flux. shares compounds with KCNQ2 pot. CHO KCNQ1 stable, FluxOR thallium flux fluorescence; beyond 3SD, as % of vehicle-control signal. hit rate 28% among 1,200. activation over 3SD threshold, % at 10 µM;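 active = fluorescence ratio rise of at least 3 SD of vehicle wells above their mean, in both replicate wells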
Target sequence (P51787 whole entry, looked up): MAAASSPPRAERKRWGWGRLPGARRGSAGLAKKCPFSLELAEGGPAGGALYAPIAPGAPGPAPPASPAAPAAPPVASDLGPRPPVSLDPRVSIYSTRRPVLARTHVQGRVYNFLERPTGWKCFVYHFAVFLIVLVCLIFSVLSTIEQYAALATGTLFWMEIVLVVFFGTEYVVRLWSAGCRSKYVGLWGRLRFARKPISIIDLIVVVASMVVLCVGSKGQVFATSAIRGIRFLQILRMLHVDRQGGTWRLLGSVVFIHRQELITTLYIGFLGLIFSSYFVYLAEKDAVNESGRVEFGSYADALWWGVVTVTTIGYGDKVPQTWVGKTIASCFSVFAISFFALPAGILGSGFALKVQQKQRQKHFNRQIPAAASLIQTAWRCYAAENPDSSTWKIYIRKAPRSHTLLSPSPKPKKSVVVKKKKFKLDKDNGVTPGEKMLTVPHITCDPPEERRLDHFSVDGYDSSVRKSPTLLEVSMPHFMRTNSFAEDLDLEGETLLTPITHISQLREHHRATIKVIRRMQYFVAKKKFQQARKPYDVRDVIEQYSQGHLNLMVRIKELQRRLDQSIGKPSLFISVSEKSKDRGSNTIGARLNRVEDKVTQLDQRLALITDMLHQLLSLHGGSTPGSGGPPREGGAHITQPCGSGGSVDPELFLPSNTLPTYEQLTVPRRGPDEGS
KCNQ2 pot confirm: rat KCNQ2 channel potentiators, confirmation, cell-based, CHO, FluxOR thallium flux, duplicate | CHO-KCNQ2 cells, FluxOR thallium flux fluorescence | shares compounds with KCNQ2 pot | hit rate 68% among 1,200 | AID 2287, 2010 | potentiation, less the hit threshold, % at 10 µM;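 active = fluorescence ratio rising 3 SD or more over the vehicle control mean in both replicates, plus primary screen hit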;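 note: peak minus minimum thallium fluorescence divided by baseline after K/Tl stimulus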
Kir21 spec: mouse Kir2.1 channel activation off-target, confirmation, selectivity assay for KCNQ2 potentiator project, cell-based, HEK293, FluxOR thallium flux. shares compounds with KCNQ2 pot. HEK293 Kir2.1, FluxOR thallium flux fluorescence. activity over 3SD threshold, % at 10 µM. hit rate 2% among 1,200;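 active = fluorescence ratio rise of at least 3 SD above the vehicle-control mean, seen in both replicates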
KCNQ2 W236L pot: potentiators of retigabine-insensitive KCNQ2 W236L, mechanism study for KCNQ2 potentiator project, cell-based, rat KCNQ2 W236L, CHO, automated patch clamp; AID 2558, 2010; shares compounds with KCNQ2 pot; current increase over 3SD of negative controls (%), hits give high values, % at 25 µM; hit rate 10% among 940; automated patch clamp current;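 active = current increase at least 3 SD of the untreated controls above them in both duplicate recordings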
Of the large screens only hits and unclear results are named; the others gave an inactive call (follow-up assays come after a bar, where shown). Most compounds without a hit are left out; they make up all but 1.6% or so of the library.

COc1ccc(CNC(=S)Nc2ccccc2Cl)cc1	none
COc1ccc(OC)c(N(CC(=O)NCC2CCCO2)S(=O)(=O)c2ccccc2)c1 (stereo not given)	none (no result: KCNQ2 pot)
CC(C)CCC(CCNCc1ccccn1)c1ccc(Cl)cc1 (stereo not given)	none | Kir21 conf inh 36% | HEK293 ctr inactive
Cc1ccccc1OCC(=O)Nc1cccc(Cl)c1C	none
Cc1c(Cl)cccc1N(CC(=O)NC(C)c1ccccc1)S(C)(=O)=O (stereo not given)	none (no result: KCNQ2 pot)
CCn1c(CSCc2ccc(F)cc2)nnc1SCC(=O)NCc1ccccc1	none (no result: KCNQ2 pot)
CC(NCCCOc1cccc2ccccc12)c1ccccc1 (stereo not given)	none (no result: KCNQ2 pot) | Kir21 conf inh 14.0% | HEK293 ctr inactive
Cc1ccc(C(C)NC(=O)C2CCCC2)cc1C (stereo not given)	KCNQ2 pot 17 | Kir21 conf inh inactive | HEK293 ctr inactive | CHO-K1 ctr inactive | KCNQ1 sel pot inactive | KCNQ2 pot confirm 55 | Kir21 spec inactive | KCNQ2 W236L pot inactive
CC(C)(C)c1ccc(Oc2ccc(N)cn2)cc1	KCNQ2 pot 12 | Kir21 conf inh inactive | HEK293 ctr 68% | CHO-K1 ctr 65 | KCNQ1 sel pot inactive | KCNQ2 pot confirm 73 | Kir21 spec inactive | KCNQ2 W236L pot inactive
COc1ccc(Nc2nc(N3CCN(S(C)(=O)=O)CC3)nc3ccccc23)c(OC)c1	none (no result: KCNQ2 pot)
CCOCc1cn(CC(=O)c2ccc(Cl)cc2)c(C)nc1=N	none
CC(C)C1Cc2c(sc3[nH]c(=S)n(Cc4ccccc4)c(=O)c23)CO1 (stereo not given)	KCNQ2 pot 7.33 | Kir21 conf inh inactive | HEK293 ctr 396.5% | CHO-K1 ctr 18.7 | KCNQ1 sel pot inactive | KCNQ2 pot confirm 52.2 | Kir21 spec inactive | KCNQ2 W236L pot inactive
COc1cccc(CCNC(=O)CCc2nnc(Cc3cc(OC)ccc3OC)o2)c1	none (no result: KCNQ2 pot)
Cc1ccc(S(=O)(=O)N2CCCN(C(=O)OC(C)(C)C)CC2)cc1	none
COC(=O)C1=C(C)N=C2SCCC(=O)N2C1c1ccc(OC(=O)c2ccco2)cc1 (stereo not given)	none (no result: KCNQ2 pot) | Kir21 conf inh 52% | HEK293 ctr inactive
COc1cc(OC)cc(C(=O)NCC(=O)NC(C)c2ccccc2)c1 (stereo not given)	none
O=C(O)c1cc(NN=Nc2cccc([N+](=O)[O-])c2)cc([N+](=O)[O-])c1	none
O=C(c1ccc(Cl)cc1)N1CCc2c([nH]c3ccccc23)C1C(F)(F)F (stereo not given)	KCNQ2 pot 8 | Kir21 conf inh inactive | HEK293 ctr inactive | CHO-K1 ctr 16 | KCNQ1 sel pot inactive | KCNQ2 pot confirm 2.7 | Kir21 spec inactive | KCNQ2 W236L pot inactive
O=C(O)CCCC(=O)N1N=C(c2ccccc2)CC1c1cccs1 (stereo not given)	none (no result: KCNQ2 pot)
Cc1ccc(C(=O)O)cc1N=Cc1cc(Br)cc(Br)c1O	KCNQ2 pot 10 | Kir21 conf inh inactive | HEK293 ctr inactive | CHO-K1 ctr inactive | KCNQ1 sel pot inactive | KCNQ2 pot confirm 31 | Kir21 spec inactive | KCNQ2 W236L pot inactive
O=C(Nc1ccc(C(=O)OC2CCCCC2)cc1)c1ccncc1	none (no result: KCNQ2 pot)
CC(C1CCN(Cc2nc(C3CC3)no2)CC1)N1CCOCC1 (stereo not given)	none
O=C(Nc1cccc(C(F)(F)F)c1)Nc1ccc2[nH]c(=O)[nH]c2c1	none
O=[N+]([O-])c1cccc(N/N=C/c2cc([N+](=O)[O-])ccc2O)c1	none
CCCN(CCC)C(=S)NC(=O)c1ccc(Cl)cc1Cl	KCNQ2 pot 16 | Kir21 conf inh inactive | HEK293 ctr 394% | CHO-K1 ctr inactive | KCNQ1 sel pot inactive | KCNQ2 pot confirm 67 | Kir21 spec inactive | KCNQ2 W236L pot inactive
O=C(Cn1c(CO)nc2ccccc21)Nc1ccccc1Cl	none | Kir21 conf inh inactive | HEK293 ctr inactive
CC1(c2nnc(-c3ccccc3)o2)CC(c2ccc([N+](=O)[O-])cc2)=NO1 (stereo not given)	none
CC(C)c1ccc(OCC(=O)N(c2ccccn2)C2CCCCC2)cc1	none (no result: KCNQ2 pot)
COc1ccccc1CCNC(=O)CNC(=O)Cc1cccc2ccccc12	none
Cc1ccc(C(=O)O/N=C2\CC3CCC2(C)C3(C)C)cc1 (stereo not given)	none (no result: KCNQ2 pot)
C/C(=N\NC(=O)c1cc2ccccc2cc1O)c1ccc(C)o1	KCNQ2 pot 6.7 | Kir21 conf inh inactive | HEK293 ctr 412% | CHO-K1 ctr inactive | KCNQ1 sel pot 1.0 | KCNQ2 pot confirm 67 | Kir21 spec inactive | KCNQ2 W236L pot inactive
CCCCNCc1cc(Br)c(OCc2cccs2)c(OC)c1	none (no result: KCNQ2 pot) | Kir21 conf inh 20% | HEK293 ctr inactive
Cc1c(NC(=O)COc2ccc3ccccc3c2)c(=O)n(-c2ccccc2)n1C	none (no result: KCNQ2 pot)
O=C(Nn1c(-c2ccccc2)nc2ccccc2c1=O)c1ccco1	none
Cn1c(SCc2ccccc2)nnc1-c1ccc2nonc2c1	none
Cc1onc(-c2c(F)cccc2Cl)c1C(=O)OCC(=O)NC(N)=O	none
O=Nc1c(O)n(Cc2cccc(Cl)c2)c2ccccc12	none (no result: KCNQ2 pot)
CCOc1cc(N2CCOCC2)c(OCC)cc1NC(=O)[C@H](C)NC(=O)c1ccco1	none
CC(C)c1ccc(C(C)NCCS(=O)(=O)c2ccc(Cl)cc2)cc1 (stereo not given)	none (no result: KCNQ2 pot) | Kir21 conf inh 56.5% | HEK293 ctr inactive
